High-throughput results as filed in PubChem BioAssay.
Rows were chosen to be rich in hits. Some 6.5% of all compounds tested hit in one or more screens of this group.
Marburg entry inh: qHTS for inhibitors of binding or entry into cells for Marburg Virus | Marburg virus pseudotyped entry inhibition, cell reporter | Potency, µM (doses to about 37.8 µM), without a hit: at the top dose activity change, negative = inhibition, actives largely listed as inhibitors | hit rate 1.8% among 300,000; calls by dose curve; tested in HEK293 cells; note: potency is the fitted concentration of half-maximal effect
FMDV antiviral: High Throughput Screening for Foot and Mouth Disease Virus Antivirals. FMDV antiviral cell-based qHTS. Potency, µM (series often up to 57.9 µM), without a hit: top-dose activity change, negative = inhibition, usual class: inhibitors. hit rate 1.2% among 410,000; calls by dose curve; tested in HEK293T cells; note: read-out not given here; potency is the fitted concentration of half-maximal effect; nearly all actives have a fitted effect of over 45% in size
Vaccinia mCherry: qHTS for Stage-Specific Inhibitors of Vaccinia Orthopoxvirus: mCherry Reporter Primary qHTS; Vaccinia virus mCherry reporter infection, fluorescence; Potency, µM (top dose mostly 36.5 µM), for inactives: at the highest dose activity change, negative = inhibition, usual class: inhibitors; hit rate 0.63% among 310,000; calls by dose curve; tested in A549 cells; note: potency is the fitted concentration of half-maximal effect; nearly all actives have a fitted effect of over 35% in size
Vaccinia Venus: qHTS for Stage-Specific Inhibitors of Vaccinia Orthopoxvirus: Venus Reporter Primary qHTS; Potency, µM (series often up to 36.5 µM), inactives show top-dose activity change, negative = inhibition, actives largely listed as inhibitors; hit rate 0.46% among 330,000; Vaccinia virus Venus reporter expression, fluorescence; calls by dose curve; tested in A549 cells; note: potency is the fitted concentration of half-maximal effect; nearly all actives have a fitted effect of over 30% in size
HCMV antiviral: qHTS Assay for inhibitors of the human cytomegalovirus (HCMV) | HFF cells, HCMV-luciferase reporter, 72 h; stronger effect = lower value | activity change, negative = inhibition, % at 57.5 µM | hit rate 4.5% among 410,000; in the data active = activity change below about -60%; inconclusive = no clear call, values can overlap the other calls; inactive = above about -39%
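Cell-based, HFFs, 1000 cells/well, 16 h 37C; cpds in DMSO + HCMV-luc, MOI 1 PFU/cell; 72 h 37C; OneGlo luminescence after 5 min RT; norm. to buffer vs Salinomycin 10uM.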
LASV entry inh: qHTS for Inhibitors of binding or entry into cells for Lassa Virus | Lassa virus pseudotype entry inhibition, cell reporter | Potency, µM (titrated, usually from 37.9 µM), without a hit: top-dose activity change, negative = inhibition, hits mostly inhibitors | hit rate 1.2% among 300,000 | AID 540256, 2011; calls by dose curve; tested in HEK293 cells; note: potency is the fitted concentration of half-maximal effect; nearly all actives have a fitted effect of over 50% in size
The depositor's hits bear a star; i = inactive; ? = inconclusive; · = not tested or not shown; + = active, no number; ! = not active in a repeat; [ ] = dose if it differs, or a comment. % is set by controls: 0 for no effect and ±100 for the full control effect.

SMILES	Marburg entry inh	FMDV antiviral	Vaccinia mCherry	Vaccinia Venus	HCMV antiviral	LASV entry inh
Cc1ccc(S(=O)(=O)C(CNC(=O)C(=O)NCCc2ccc(Cl)cc2)c2ccco2)cc1 (stereo unspecified)	·	-17.3%	?	-24.1%	-13.4	-19.0%[46.1 µM]
O=C(NC1CCCCC1)[C@@H]1CC=C[C@@H]2CCN(Cc3ccc(Cl)c(Cl)c3)C(=O)[C@@H]21	·	·	-8.6%	-5.0%	·	·
O=C(/C=C/c1ccc(Cl)cc1)NC1CCS(=O)(=O)C1 (stereo unspecified)	25.7%[46.1 µM]	1.5%	-0.3%	3.3%	?	1.3%
CCCSc1nnc(Sc2nnnn2-c2ccccc2)s1	?	?	·	·	-77.8*	?
CN(CCc1ccccc1)C(=O)c1ccc(NC(=O)Cc2ccc(NC(=O)C3CCN(C(=O)CCc4ccccc4)CC3)cc2)cc1	·	?	?	?	-88.4*	·
Cc1ccc(CN2CCOc3ccc(CN4CCN(CCO)CC4)cc3C2)s1	·	-5.1%	-1.0%	-3.4%	·	·
CC1CCN(Cc2c(C(=O)N/N=C/c3cc(Cl)ccc3O)nnn2-c2nonc2N)CC1	3.55µM*	-15.3%	5.01µM*	?	-100.0*	?
COc1ccc(CNC(=O)C2CCCN(C(=O)N3CCOc4ccccc43)C2)cc1 (stereo unspecified)	·	-19.0%	-7.9%	-13.1%	-18.2	-16.6%[46.1 µM]
COc1ccc(OC)c(Nc2c3c(nc4ccccc24)CCC3)c1	2.82µM*	-23.8%	-27.6%	-24.6%	-79.1*	?
Cc1nc(SC(C)C(=O)NCC2CCCO2)c2cc(-c3ccccc3)sc2n1 (stereo unspecified)	0.631µM*	16.2%	5.01µM*	-1.8%	-88.6*	0.501µM*
CCN(CC)c1ccc(NC(=O)CN(C)S(=O)(=O)c2cccc3nsnc23)c(C)c1	?	-23.5%	-7.8%[7.34 µM]	-8.7%[7.34 µM]	-66.6*	3.0%[46.1 µM]
O=C(Nc1ccc(F)cc1F)c1ccc2c(c1)OCCO2	2.82µM*	3.1%	-5.6%	0.5%	-4.4	?
COc1ccc(/C=C(/C#N)C(=O)Nc2cccc(C)c2C)cc1C(=O)O	-10.7%	-8.4%	·	-10.9%	-36.0	11.3%
O=C(Cc1cccs1)N/N=C\c1ccc([N+](=O)[O-])s1	·	21.8%	?	?	-9.6	·
Cc1ccc(NCc2ccc(O)c3ncccc23)cc1	?	-5.5%	i	-9.4%	-23.4	?
COc1cc2c3cc1Oc1c(OC)c(OC)cc4c1[C@H](Cc1ccc(cc1)Oc1cc(ccc1O)C[C@H]3N(C)CC2)N(C)CC4	·	-4.4%	?	?	-36.4	·
CC1CCN(Cc2c(C(=O)N/N=C/c3cc(Br)ccc3O)nnn2-c2nonc2N)CC1	2µM*	-6.9%	?	?	-101.6*	?
C1CCC(NC(=NC2C3CC4CC(C3)CC2C4)N2CCOCC2)CC1 (stereo unspecified)	·	?	?	-12.6%[60.7 µM]	·	·
COc1ccc(CCn2c3c(c(=O)[nH]c2=O)C(NC(=O)c2ccccc2OC)(C(F)(F)F)C(=O)N3)cc1OC (stereo unspecified)	9.7%[46.1 µM]	-7.0%	-15.3%	-0.9%	-4.1	-18.6%[46.1 µM]
O=C(Nn1c(O)c(C=C2N=c3ccccc3=N2)sc1=S)c1ccccc1Cl	-5.0%	-10.3%	·	·	-91.2*	?
FC(F)(F)c1ccccc1CN1CCC(Cc2ccccc2)CC1	-3.7%[46.1 µM]	-16.1%	i	-10.8%	-7.2	-4.9%[46.1 µM]
Cc1cc(C)c(Cn2c(=O)n(CCC(=O)NCc3ccc4c(c3)OCO4)c(=O)c3ccccc32)c(C)c1	10.7%[46.1 µM]	8.5%	-0.5%	0.8%	-4.1	-0.3%[46.1 µM]
CC(=O)Nc1cccc(NC(=O)CSc2ccc(-c3sc(-c4ccccc4)nc3C)nn2)c1	·	-25.3%	?	-12.4%	-30.9	?
Cc1ccc(C(=O)Nc2sc3c(c2C(=O)O)CCCC3)o1	·	21.9%	·	·	-61.8*	·
O=C(COC(=O)C1(c2ccccc2F)CCCC1)NCc1ccc2c(c1)OCO2	-7.1%	0.0%	-26.5%	-15.7%	-60.0*	?
SMILES	Marburg entry inh	FMDV antiviral	Vaccinia mCherry	Vaccinia Venus	HCMV antiviral	LASV entry inh
Cc1cc(C(=O)CSc2nc(N)cc(=O)[nH]2)c(C)n1CCc1ccc(F)cc1	?	15.8µM*	i[1.46 µM]	?	-81.6*	-21.8%
O=C1CSc2ccc(C(=O)Nc3cccc(S(=O)(=O)Nc4ccc(Br)cc4)c3)cc2N1	·	-28.7%	·	·	-90.9*	·
Cc1cc(=O)n(CC(=O)N2CCN(c3ccc(F)cc3)CC2)c2c1c(C)nn2C	·	28.2µM*	-2.1%	-22.6%	-30.0	?
COc1cc(-c2cnc3ccccc3c2)cc2c1OCCN(C(=O)CCn1nc(C)cc1C)C2	·	-9.5%	-7.1%	-3.9%	·	·
COc1ccc(-n2ccnc2CN2CCCC(CO)(Cc3cccc(OC)c3)C2)cc1 (stereo unspecified)	?	-26.9%	-3.0%	-4.4%	-29.8	-28.9%
COc1ccc(-n2nnnc2C2CCN(S(=O)(=O)c3ccc(C(C)(C)C)cc3)CC2)cc1	-7.4%[46.1 µM]	-7.5%	-3.2%	-10.3%	27.8	-3.5%[46.1 µM]
CCn1c(C(=O)N2CCC(C(=O)N3CCN(c4cc(C)ccc4C)CC3)CC2)cc2sccc21	?	?	-5.3%	-25.1%	-29.5	·
COc1ccc(/C=C2\SC(=S)N(CCCC(=O)Nc3ccc(C(=O)O)cc3)C2=O)cc1OC	-3.6%	-10.6%	i	-11.2%	-7.6	3.9%
Cc1cccc(OCC(=O)Nc2ccc3c(c2)nc(CCN2CCN(c4ccccn4)CC2)n3C)c1	·	31.6µM*	·	·	+	·
CCc1c(C(=O)NCCc2ccc(N3CCCCC3)cc2)[nH]c2ccc(Cl)cc12	-2.1%	·	·	·	·	-32.7%
CC/C(CC(c1ccccc1)c1c(O)c2ccccc2oc1=O)=N\NC(N)=S (stereo unspecified)	?	29.3%	14.1µM*	?	-5.6	5.1%
CCCS(=O)(=O)c1c(S(=O)(=O)CCC)c2cc(CC)ccn2c1C(=O)c1ccc(OC)cc1	15.9%[46.1 µM]	-17.3%	i	-9.4%	-30.3	-16.5%[46.1 µM]
COc1ccccc1/C=C1\SC(=S)N(CCC(=O)N2CCCCC2CCO)C1=O (stereo unspecified)	?	0.1%	i	-28.5%	-76.5*	-11.6%[46.1 µM]
Cn1c(NCC(O)c2ccccc2)nc2c1c(=O)n(Cc1ccc(Cl)c(Cl)c1)c(=O)n2C (stereo unspecified)	?	14.1µM*	·	10µM*	?	?
CCC(=O)NC(Nc1sc2c(c1C(=O)OC)CCN(C)C2)(C(F)(F)F)C(F)(F)F	-17.8%	14.3%	·	·	-101.2*	1.3%
C[C@@H]1O[C@@H](O[C@H]2C[C@@H](O)[C@]3(CO)[C@H]4[C@H](O)C[C@]5(C)[C@@H]([C@@H]6COC(=O)C6)CC[C@]5(O)[C@@H]4CC[C@]3(O)C2)[C@H](O)[C@H](O)[C@H]1O	0.316µM*	·	·	·	·	·
CC(C)c1ccc(C(=O)NN2CCOCC2)cc1	·	-4.0%	·	·	16.3	·
S=C(NCc1ccco1)N1CCN(c2nc(-c3ccc(Cl)cc3)cs2)CC1	?	?	-26.7%	-23.7%	-74.1*	?
O=C(Cc1ccc(F)cc1)Nc1ccc2[nH]ncc2c1	0.2%	0.0%	-0.9%	-14.7%	85.0	3.9%
Cc1ccccc1NC(=O)/C(=C/c1ccco1)c1ccccc1	-22.8%	0.0%	-24.7%	-6.8%	-104.3*	-6.9%
COc1cccc(NC(=O)Cn2c(=O)n(-c3cccc(OC)c3)c(=O)c3sc4ccccc4c32)c1	3.9%[46.1 µM]	4.4%	-11.1%	-17.3%	-28.5	-24.6%[46.1 µM]
